# Measurements reported in PubChem BioAssay AID1053118 (Broad Institute, 2014).
# Results with a measured potency or affinity are listed apart. The source made the active and inactive calls.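 Rule for the calls: active = fitted half-maximal concentration for ATP signal loss at most twice the top valid dose; inconclusive = flat curve between -70 and -30%, or an invalid fit; inactive = flat within ±30%, wrong direction, or potency past limit.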
# Assay: HepG2 cell cytotoxicity, dose response, cytotoxicity control, cherry-picks, set 5 (AID 1053118)
# Details: HepG2 viability, ATP luminescence, 72 h; series mostly up to 26 µM
row,SMILES,outcome
1,Cc1ccc(NC(=O)COC(=O)c2cc(Cl)ccc2[N+](=O)[O-])c(C)c1,inactive
2,O=C(CC1Nc2ccccc2NC1=O)Nc1ccc2c(c1)OCO2 (stereo unspecified),inactive
3,O=C(NCCS(=O)(=O)N1CCN(c2ccc(F)cc2)CC1)c1ccc(Br)o1,inactive
4,C[C@H](CO)N1C[C@H](C)[C@@H](CN(C)Cc2ccccc2)Oc2ncc(-c3ccccc3)cc2C1=O,inactive
5,Cc1ccc(S(=O)(=O)N2CC[C@@H]3[C@H](CO)Nc4ccc(-c5cccc(C(=O)N(C)C)c5)cc4[C@@H]32)cc1,inactive
6,COc1cccc(-c2ccc3c(c2)[C@@H]2[C@@H](CCN2S(=O)(=O)c2cccc(OC)c2)[C@@H](CO)N3)c1,inactive
7,N#Cc1ccc(-c2ccc3c(c2)[C@@H]2[C@@H](CCN2S(=O)(=O)c2cccc(F)c2)[C@@H](CO)N3)cc1,inactive
8,N#Cc1ccc(-c2ccc3c(c2)[C@@H]2[C@@H](CCN2S(=O)(=O)c2cccc(F)c2)[C@H](CO)N3)cc1,inactive
9,Cc1ccc(CS(=O)Cc2ccc(C(=O)NC3CCCC(C)C3C)o2)cc1 (stereo unspecified),inactive
10,Cc1ccccc1S(=O)(=O)N1CC[C@H]2[C@H](CO)Nc3ccc(-c4ccc(C#N)cc4)cc3[C@H]21,inactive
11,O=S(=O)(c1ccccc1F)N1CC[C@H]2[C@H](CO)Nc3ccc(-c4cccc(F)c4)cc3[C@H]21,inactive
12,CC(C)(C)[S@](=O)N1Cc2cc(C(=O)NCc3ccccc3F)nc(-c3cccc(-c4cncnc4)c3)c2[C@@H]1CCO,inactive
13,COCC(=O)Nc1ccc2c(c1)C(=O)N(C)[C@H]1CC[C@@H](CC(=O)NCc3ccccc3Cl)O[C@H]1CO2,inactive
14,CO[C@H]1CN(C)C(=O)c2cc(NC(C)=O)ccc2OC[C@@H](C)N(C(=O)CN2CCOCC2)C[C@H]1C,inactive
15,C[C@H]1CN([C@@H](C)CO)C(=O)c2cc(-c3ccccc3)cnc2O[C@@H]1CN(C)C(=O)c1cccc(F)c1,inactive
16,O=C(CN1CCCC1)Nc1ccc(Oc2ccc(NC(=O)CN3CCCC3)cc2)cc1,inactive
17,O=C(c1cccnc1)N1C[C@H]2[C@@H](c3ccccc31)[C@H](CO)N2CC1CCCC1,inactive
18,CC(C)(C)[S@@](=O)N1Cc2cc(C(=O)NCc3ccccc3F)nc(-c3cccc(-c4ccncc4)c3)c2[C@H]1CCO,inactive

row,SMILES,outcome
1,COc1ccccc1CC(=O)OC(C)C(=O)Nc1ccc(S(=O)(=O)N2CCCCC2)cc1 (stereo unspecified),inactive
2,C[C@H](O)C#Cc1ccc2c(c1)O[C@@H](CN(C)C)[C@H](C)CN([C@@H](C)CO)S2(=O)=O,inactive
3,C[C@H](O)C#Cc1ccc2c(c1)O[C@H](CN(C)C)[C@H](C)CN([C@H](C)CO)S2(=O)=O,inactive
4,N#C[C@@H]1[C@@H](c2ccccc2C2=CCCCC2)[C@@H](CO)N1S(=O)(=O)c1ccccc1,inactive
5,C[C@@H]1CN([C@@H](C)CO)C(=O)c2cc(NC(=O)C3CCCCC3)ccc2O[C@H]1CN(C)Cc1ccc(-c2ccccc2)cc1,inactive
6,COC(=O)C[C@@H]1CC[C@@H]2[C@@H](COc3ccc(NC(=O)Cc4cccs4)cc3C(=O)N2C)O1,inactive
7,COc1ccc(-c2oc3ncnc(NCCCN4CCOCC4)c3c2-c2ccc(OC)cc2)cc1,inactive
8,OC(CNC1CCCc2ccccc21)COc1c(Cl)cccc1Cl (stereo unspecified),inactive
9,Cc1cccc(NC(=O)c2ccc(S(=O)(=O)N3CCCCC3)cc2)n1,inactive
10,Nc1nc(-c2cc3c(cc2Cl)OCCO3)cs1,inactive
11,C[C@H](CO)N1C[C@H](C)[C@@H](CN(C)Cc2ccc(-c3ccccc3)cc2)Oc2ccc(NC(=O)C3CCCCC3)cc2C1=O,inactive
12,O=C(Nc1ccccc1F)N1C[C@H]2[C@@H](c3ccccc31)[C@H](CO)N2C(=O)C1CC1,inactive
13,C[C@@H]1CN([C@H](C)CO)C(=O)c2cc(NC(=O)CCCN(C)C)ccc2O[C@H]1CN(C)Cc1ccc(-c2ccccc2)cc1,inactive
14,COc1ccccc1N(CC(=O)N(CC(C)C)CC(C)C)S(=O)(=O)c1cccs1,inactive
15,C[C@H](O)C#Cc1ccc2c(c1)O[C@H](CN(C)C)[C@@H](C)CN([C@H](C)CO)S2(=O)=O,inactive
16,C[C@@H]1CN([C@H](C)CO)C(=O)c2cc(-c3ccccc3)cnc2O[C@H]1CN(C)C(=O)c1cccc(F)c1,inactive
17,CN(C)C(=O)c1ccc(-c2ccc3c(c2)[C@@H]2[C@@H](CCN2C(=O)c2ccc(F)cc2)[C@H](CO)N3C)cc1,inactive
18,CC(C)(C)c1cc(Cl)c(O)c(NC(=S)NC(=O)c2cccnc2)c1,inactive
